Out of some 2,100 compounds screened, about 320 (15%) were called active. About 52% were inconclusive and are not listed. Some of the results follow. Unmarked numbers belong to inactive results. Calls come from the whole dose curve; as a rule, active = well fitted cell-killing curve with a large enough effect; inconclusive = small, poorly fitted or top-dose-only effect, or effect the other way; inactive = flat fitted curve, though single readings scatter.
test: Viability Counterscreen for CMV-Luciferase Assay of Inhibitors of ATXN expression; conditions: HEK-293 CMV-luciferase cells viability, protease fluorescence, 24 h; activity change, negative = cytotoxicity: at the top concentration; note: nearly all actives have a fitted effect of over 55% in size
Procedure, shortened: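 HEK-293 cells stably expressing a CMV-luciferase reporter were exposed to compounds at several concentrations for 24 hr at 37 degree C. Viability was read as Gly-Phe-AFC fluorescence (25 uM final, 30 min). SteadyGlo luminescence was then measured after 5 min.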
% is set by controls: 0 for no effect and ±100 for the full control effect; potency is the fitted concentration of half-maximal effect.

SMILES | activity change, negative = cytotoxicity | Potency
COc1ccc(-c2csc(Nc3ccc(S(N)(=O)=O)cc3)n2)cc1OC | -22.9% [at 57.5 µM] | 
Cc1ccc(NC(=O)c2ccc(-c3nn(C)c(=O)c4ccccc34)cc2)cc1 | -10.4% [at 57.5 µM] | 
Cc1ccc2[nH]c(O)c(N=NC(=O)C3CC3c3ccccc3)c2c1Br (configuration not stated) | -3.8% | 
O=C(NNc1ccnc2cc(Cl)ccc12)C1CCCCC1 | -3.47% | 
Cc1ccc(/C=C2/SC(=S)N(CCCC(=O)Nc3cc([N+](=O)[O-])ccc3O)C2=O)cc1 |  | 25.1 µM (active)
CN1CCN(c2ccc(-c3cc(NC=O)c4ncc(-c5ccc(F)c(Cl)c5)n4c3)cc2)CC1 | -4.43% [at 57.5 µM] | 
Cc1cc(C)c2nc(NNC(=O)c3ccc(S(=O)(=O)N4CC(C)CC(C)C4)cc3)sc2c1 (configuration not stated) | -17.8% [at 57.5 µM] | 
O=C(Nc1ccc(NC(=O)c2ccco2)cc1)c1ccc2c(c1)OCCO2 | -2.66% [at 57.5 µM] | 
O=C(NCc1cc(C(F)(F)F)ccc1Cl)c1cccc2c1C(=O)c1ccc(N3CCOCC3)cc1S2(=O)=O | -8.41% | 
COc1cc2nc(CN(C)Cc3ccc(SC)cc3)[nH]c(=O)c2cc1OC | -19% [at 57.5 µM] | 
O=C1N(c2ccccc2)C[C@@H]2C[C@@H](c3cc4ccccc4o3)N3CCC[C@@]123 |  | 0.355 µM (active)
COc1cc(C=CC(=O)c2cc(OC)c(OC)c(OC)c2)cc(OC)c1OC |  | 10 µM (active)
COc1cc(-c2nnc(SCC(=O)N(Cc3ccccc3)C(C)(C)C)o2)cc(OC)c1OC | -7.89% | 
Cc1cc(C)c(C(=O)N2CCCC(N3CCN(c4cccc(C(F)(F)F)c4)CC3)C2)o1 (configuration not stated) | -20.6% | 
c1ccc(CNc2nc(-c3ccccn3)nc3ccccc23)cc1 |  | 7.94 µM (active)
COc1ccc(/C=C/C(=O)Nc2cccc(S(=O)(=O)N3CCCC3)c2)cc1OC | 17.8% | 
CC1(C(=O)NCc2ccco2)CCN1C(=O)C1(c2ccccc2)CC1 (configuration not stated) | -2.99% | 
COc1ccc(/C=C/C(O)=C2/C(=O)N(C)C3(C)CC2c2ccccc2O3)cc1 (configuration not stated) | 0.775% [at 57.5 µM] | 
COc1ccccc1/C=C/C(=O)OCC(=O)Nc1ccc(Cl)cn1 | -27.1% [at 57.5 µM] | 
COc1cccc(/C=C2/SC(=S)N(CCCC(=O)Nc3ccc(O)cc3)C2=O)c1 |  | 3.98 µM (active)
CCCc1cnc(NCCNCC(O)COc2ccc(Cl)c(Cl)c2)nc1 (configuration not stated) |  | 28.2 µM (active)
Cc1nnc(SCC(N)=O)n1CC1CCCO1 (configuration not stated) | -21.6% [at 57.5 µM] | 
Cc1cc(Oc2ccc(Cl)cc2)nc(-c2ccccn2)n1 | 9.12% [at 57.5 µM] | 

SMILES | activity change, negative = cytotoxicity | Potency
COc1ccc(NC(=O)N2CCN(c3nc(-c4cccc(OC)c4)cs3)CC2)cc1 | -19.1% | 
Cc1ccc(S(=O)(=O)Nc2cccc3cccnc23)cc1 | 21.9% [at 57.5 µM] | 
Cc1ccc(C(=O)N2CCN(c3ccc(NC(=S)NC(=O)c4cccs4)cc3)CC2)cc1 | 12.1% | 
CCC(=O)OC1(C(C)=O)CCC2C3CCC4=CC(=O)CCC4(C)C3CCC21C (configuration not stated) | -2.45% [at 57.5 µM] | 
Cc1ccc(CN(C)C(=O)CN2C(=O)NC(c3ccccc3)(c3ccccc3)C2=O)c(C)c1 | -27.6% | 
O=C(Nc1cccc(S(=O)(=O)N2CCOCC2)c1)c1ccc2c(=O)n3c(nc2c1)CCCCC3 | -20.1% | 
Cc1c(C(=O)N2c3ccccc3Sc3ccccc32)cccc1[N+](=O)[O-] | -15.4% [at 57.5 µM] | 
O=C(O)COc1ccc2oc3ccccc3c2c1 | -0.968% | 
CCOC(=O)c1cnc(-n2nc(C)cc2C)nc1NC1CCCC1 | -7.03% | 
O=C(CSc1nc2ncc(Cl)cc2[nH]1)Nc1cccc(F)c1 | -17.3% [at 57.5 µM] | 
Cn1c(=O)c2c(nc(CN3CCN(Cc4ccccc4)CC3)n2Cc2ccc(Cl)cc2)n(C)c1=O |  | 25.1 µM (active)
CC(C)n1c(NCc2cc(Cl)ccc2O)nc2ccccc21 | -6.93% | 
CC(C)(C)c1ccc(CC(=O)N2CCC2(C)C(=O)Nc2cnc3ccccc3c2)cc1 (configuration not stated) | -1.12% | 
OC1(c2ccc(Cl)cc2)CCN(Cc2c[nH]c3ccccc23)CC1 | -9.54% | 
O=C(CN1C(=O)c2ccccc2S1(=O)=O)Nc1ncc(Cl)cc1Cl | -8.53% | 
COC(=O)c1sc(NC(=O)c2ccc(OC)cc2OC)nc1C | -8.55% [at 57.5 µM] | 
CN1CCN(CC#CCn2c3ccccc3c3ccccc32)CC1 | -3.45% [at 57.5 µM] | 
CC(C)COc1cccc(C(=O)N(CC(=O)Nc2ccccc2C(F)(F)F)Cc2ccco2)c1 | -29% | 
C/C(=N\NC(=O)COc1cccc(C)c1)c1ccc2ccccc2c1O | 21.9% [at 57.5 µM] | 
COc1ccc(-c2sc3ccc(OC)cc3c2-c2ccc(O)cc2)cc1 | -12.9% | 
CN(Cc1ccccc1)C1=CC(=[N+]2CCCC2)CC(C)(C)C1 | -15.5% | 
N#Cc1ccc(-c2nc3cc(Cl)ccc3c(=O)n2O)cc1 | -23.8% | 
CC(NC(=O)Nc1cccc([N+](=O)[O-])c1)c1ccc2c(c1)OCO2 (configuration not stated) | -13.9% | 

SMILES | activity change, negative = cytotoxicity | Potency
Cc1ccccc1SCC(=O)N1CCN(c2ccc(C(F)(F)F)cn2)CC1 | -1.97% | 
CCOC(=O)c1c(NC(=O)COC(=O)CNC(=O)c2ccco2)sc(C)c1C | 14.2% | 
COc1ccc2nc(C)cc(SCC(=O)N/N=C/c3ccc(O)cc3O)c2c1 |  | 7.94 µM (active)
Cc1cccc(CN2C(=O)/C(=C\c3ccc(C(=O)NCCN4CCOCC4)cc3)Sc3ccccc32)c1 | -13.8% [at 57.5 µM] | 
CN(C)CCCN(C(=O)c1ccc(S(=O)(=O)N(C)Cc2ccccc2)cc1)c1nc2cc3c(cc2s1)OCO3 |  | 22.4 µM (active)
OCCN1CCN(Cc2cc(Cl)c3cccnc3c2O)CC1 | -25.4% [at 57.5 µM] | 
CC(C)(CC(=O)N1CCN(c2ccc(Cl)cc2)CC1)CC1=NS(=O)(=O)c2ccccc2N1 | -18.6% | 
CN(CCc1ccccc1)c1cc2c(c3c1ccn3C)C1CCC2O1 (configuration not stated) | 6.97% [at 57.5 µM] | 
CCN(CC)CCNC(=O)CCc1c(C)nc2c(c(C)nn2-c2ccc(C)cc2)c1C |  | 3.55 µM (active)
O=C(c1ccc(S(=O)(=O)c2cccc(Cl)c2)c([N+](=O)[O-])c1)N1CCN(Cc2ccccc2)CC1 |  | 15.8 µM (active)
CCCCOc1ccccc1NC(=O)c1scc2c1OCCO2 | -13.6% | 
CNc1nc2c(N)ncnc2n1[C@H]1O[C@@H](CO)[C@H](O)[C@@H]1O | 1.58% | 
CC(C)(C)n1nnnc1C(c1cccs1)N(Cc1ccc(Cl)cc1)CC1CCCO1 (configuration not stated) | -29.5% [at 57.5 µM] | 
Cc1nn(-c2ccccc2)c(N2CCCC2)c1/C=N/NC(=O)c1cc2ccccc2cc1O | -4.71% | 
CSc1sc(C(=O)NN)c2c1C1(CCC2)SCCS1 | 5.91% [at 57.5 µM] | 
CCCc1nc2c(c(=O)c3ccccc3n2C)c(=O)n1C1CCCCCC1 |  | 20 µM (active)
Cc1ccc(-c2cc(C(=O)NCCCN3CCOCC3)no2)cc1 | -0.121% [at 57.5 µM] | 
CCOC(=O)C1CCN(C(=O)c2c(C)oc3c2C(=O)c2ccccc2C3=O)CC1 |  | 15.8 µM (active)
CCn1cc(C(=O)NCCCN2CCCC(C)C2)c(=O)c2cc(S(=O)(=O)N3CCc4ccccc4C3)ccc21 (configuration not stated) | -21.9% [at 57.5 µM] | 
Cn1c(=O)c(C#N)c(-c2ccc(F)cc2)c2cc(C(=O)c3cc(Cl)cc(Cl)c3O)cnc21 | -25.8% | 
C(=N\Nc1ccc2nncn2n1)/c1ccccn1 |  | 11.2 µM (active)

— PubChem BioAssay AID1745849 (National Center for Advancing Translational Sciences (NCATS), 2022)
